We go through five compounds from PubChem BioAssay.

SMILES strings stand for the structures. Active and inactive are the calls of the source.

For one experiment, the target named is Albumin (Bos taurus) (UniProt P02769). Description: compounds binding labelled BSA control protein – biochemical, small-molecule microarray, Alexa647 label, 635/667 nm fluorescence, artefact control for SMM control protein annotation, profiling panel (AID 1118).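 Also: score merges 667 nm emission intensity and signal-to-noise per printed compound spot.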 Conditions: BSA-A647 binding, fluorescence 635 nm, higher = more signal.
A short description of experiment [1]: probe aXIP binding to arrayed compounds – biochemical, NeuroSMM set, 635/667 nm fluorescence, primary screen (AID 1119).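 Also: probe is the protein aXip251-270 applied at 1 µg/mL to compound-printed slides; binding of probe to printed compounds measured as 667 nm fluorescence plus signal to noise.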 Conditions: small-molecule microarray, higher = more signal, called active from +8 up or from −8 down.
Experiment [2] in a line: probe aNOTCH3 binding on compound microarray – biochemical, small-molecule microarray, 635/667 nm fluorescence, primary screen (AID 1120).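 Also: probe is a biotin-tagged antibody raised against NOTCH3 rather than NOTCH3 protein; score merges spot fluorescence near 667 nm with spot signal to noise.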 Particulars: higher = more signal.
A short description of experiment [3]: probe aNOTCH2 binding on compound microarray – biochemical, small-molecule microarray, 635/667 nm fluorescence, primary screen (AID 1121).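 Also: score merges feature fluorescence read at 667 nm with its signal to noise.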 Particulars: higher = more signal.
Experiment [4] concerns the target Carbonic anhydrase 2 (Homo sapiens) (UniProt P00918). Put plainly: compounds binding carbonic anhydrase 2 – biochemical, small-molecule microarray, Alexa647-labelled CAII, profiling panel (AID 1122). Particulars: CAII-A647 binding fluorescence, higher = more signal.
Experiment [5] can be described thus: COS7 lysate on small-molecule microarray, probe aHis, 635 nm (AID 1123).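 Also: z-score combines 667nm fluorescence intensity with signal-to-noise per printed compound spot.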 Conditions: COS7 cell lysate, fluorescence, higher = more signal.
Experiment [6] is described as follows: probe aLAP1 signal on lysate-treated microarray – cell lysate, small-molecule microarray, COS7 lysate, primary screen (AID 1124).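 Also: lysate comes from COS7 cells expressing LAP1 and is applied at 0.3 µg/mL; score merges spot fluorescence near 667 nm with signal-to-noise over triplicate slides.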 Particulars: probe aLAP1, fluorescence, higher = more signal.
For a further experiment, the system named is Sam68 (KHDRBS1). Description: compounds binding KHDRBS1 protein – biochemical, small-molecule microarray, 635 nm fluorescence, primary screen (AID 1125).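 Also: score merges 667 nm channel intensity with signal to noise over triplicate slides.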 Conditions: higher = more signal.
Experiment [7] relates to Chordin-like protein 2 (CHRDL2). Put plainly: compounds binding chordin-like 2 – biochemical, small-molecule microarray, 635 nm fluorescence, primary screen (AID 1126).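 Also: printed compound slides probed with Chrdl2 protein at 4 µg/mL for 1 h at 4 C; score merges 667 nm emission intensity with signal to noise over three replicate slides.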 Particulars: fluorescence 635 nm, higher = more signal.
Experiment [8] has as its target Concanavalin-A (Canavalia ensiformis) (UniProt P02866). Description: compounds binding concanavalin A lectin – biochemical, small-molecule microarray, Alexa647 label, 635 nm, artefact control for SMM control protein annotation, primary screen (AID 1127).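 Also: z combines 667 nm emission intensity with signal-to-noise across three replicate slides.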 Conditions: ConA-A647 binding fluorescence, higher = more signal.
A short description of experiment [9]: compounds binding Alexa647 anti-His antibody – biochemical, small-molecule microarray, 635 nm fluorescence, artefact control for SMM control protein annotation, primary screen (AID 1128).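 Also: score merges feature fluorescence with signal-to-noise for each printed compound spot.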 Particulars: higher = more signal.
In experiment [10] the test system is Human papillomavirus type 1a E7 protein (residues 1-88). Put plainly: HPV1a E7 small-molecule binders, primary screen, biochemical, small-molecule microarray, residues 1-88, 635 nm (AID 1129). Conditions: small-molecule microarray binding, fluorescence 635 nm; higher = more signal.
For experiment [11], the target named is Focal adhesion kinase 1 (Homo sapiens) (UniProt Q05397). Description: PTK2 protein binding on printed compound slides – biochemical, small-molecule microarray, 635/667 nm fluorescence, BSA, DTT, primary screen (AID 1130).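 Also: composite of spot emission at 667 nm and signal to noise over triplicate slides.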 Conditions: 635 nm fluorescence, higher = more signal.
The test system of experiment [12] is Fibrinogen (Alexa647-labelled). Description: Alexa647-fibrinogen binding to printed small molecules – biochemical, small-molecule microarray, 635/667 nm fluorescence, artefact control for SMM control-protein annotation, profiling panel (AID 1131).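 Also: z-score merges 667 nm fluorescence with per-spot signal-to-noise over triplicate slides.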 Particulars: fibrinogen-A647 binding fluorescence, higher = more signal.
Experiment [13] deals with Follistatin (Homo sapiens) (UniProt P19883). Put plainly: FST protein binding to printed compounds – biochemical, small-molecule microarray, 635/667 nm fluorescence, primary screen (AID 1132). Conditions: 635 nm fluorescence, higher = more signal.
The target in experiment [14] is Fibroblast growth factor 2 (Homo sapiens) (UniProt P09038). Description: basic fibroblast growth factor binding to printed compounds – biochemical, small-molecule microarray, 635/667 nm fluorescence, primary screen (AID 1133). Particulars: FGF2, fluorescence 635/667, higher = more signal.
A short description of experiment [15]: JC-1 mitochondrial potential readout, lung cancer cells – cell-based, A549, JC-1 fluorescence, basal, 24 h, 100 nL, profiling panel (AID 1138).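 Also: A549 lung adenocarcinoma cells under basal conditions with no added stimulus; test concentration not given here.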 Particulars: higher = more signal.
For another experiment, the system named is Lefty1. Description: Lefty1 protein binding to printed compounds – biochemical, small-molecule microarray, 635/667 nm fluorescence, primary screen (AID 1139). Particulars: fluorescence 635/667, higher = more signal.
The test system of experiment [16] is wheat germ agglutinin (Triticum aestivum), Alexa647-labelled. Description: Alexa647-WGA lectin binding to printed small molecules – biochemical, small-molecule microarray, 635/667 nm fluorescence, artefact control for SMM control-protein annotation, profiling panel (AID 1140).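 Also: score merges 667 nm feature emission with signal to noise over triplicate slides.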 Particulars: WGA-A647 binding, 635 nm fluorescence, higher = more signal.
Experiment [17] concerns the target Luciferin 4-monooxygenase (Photinus pyralis) (UniProt P08659). Description: inhibition of purified Photinus pyralis luciferase – biochemical, luminescence, purified enzyme, 2006 set, primary screen (AID 1141).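 Also: cell-free assay with purified firefly luciferase at 100 ng per well in PBS; test concentration not given here.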 Particulars: purified firefly luciferase, SteadyGlo luminescence, 30 min; higher = more signal, called active from +8 up or from −8 down.

Albumin (Bos taurus), sequence (P02769 whole entry, looked up): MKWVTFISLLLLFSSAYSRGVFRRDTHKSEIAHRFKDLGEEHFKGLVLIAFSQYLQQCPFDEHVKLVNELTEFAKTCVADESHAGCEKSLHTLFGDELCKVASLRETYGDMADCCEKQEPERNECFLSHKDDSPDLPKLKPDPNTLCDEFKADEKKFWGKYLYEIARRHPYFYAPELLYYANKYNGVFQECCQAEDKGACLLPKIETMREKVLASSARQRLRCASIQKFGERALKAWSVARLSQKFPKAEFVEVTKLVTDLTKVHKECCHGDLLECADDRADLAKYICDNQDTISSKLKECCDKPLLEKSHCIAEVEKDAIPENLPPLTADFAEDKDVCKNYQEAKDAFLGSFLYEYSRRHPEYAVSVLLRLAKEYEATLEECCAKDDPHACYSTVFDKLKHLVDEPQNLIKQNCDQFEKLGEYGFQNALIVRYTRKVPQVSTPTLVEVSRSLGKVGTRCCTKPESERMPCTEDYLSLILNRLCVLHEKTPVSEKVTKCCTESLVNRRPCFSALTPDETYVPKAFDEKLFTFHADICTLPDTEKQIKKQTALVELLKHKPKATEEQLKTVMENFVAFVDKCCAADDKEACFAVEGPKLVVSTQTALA
Luciferin 4-monooxygenase (Photinus pyralis), sequence (P08659 whole entry, looked up): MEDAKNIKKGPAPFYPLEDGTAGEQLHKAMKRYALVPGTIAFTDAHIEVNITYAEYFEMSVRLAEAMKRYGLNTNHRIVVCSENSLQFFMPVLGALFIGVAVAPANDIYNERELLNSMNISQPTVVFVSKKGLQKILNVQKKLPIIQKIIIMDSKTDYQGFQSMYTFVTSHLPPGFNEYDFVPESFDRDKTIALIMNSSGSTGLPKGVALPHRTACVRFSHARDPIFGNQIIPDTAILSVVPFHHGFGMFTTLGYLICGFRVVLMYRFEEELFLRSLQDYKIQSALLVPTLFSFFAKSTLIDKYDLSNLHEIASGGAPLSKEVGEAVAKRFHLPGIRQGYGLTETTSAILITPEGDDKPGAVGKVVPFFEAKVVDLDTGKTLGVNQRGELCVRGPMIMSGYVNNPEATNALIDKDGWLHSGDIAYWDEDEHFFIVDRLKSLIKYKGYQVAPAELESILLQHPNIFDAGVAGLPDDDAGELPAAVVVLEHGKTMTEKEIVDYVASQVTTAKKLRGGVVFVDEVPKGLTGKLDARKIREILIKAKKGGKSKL
Concanavalin-A (Canavalia ensiformis), sequence (P02866 whole entry, looked up): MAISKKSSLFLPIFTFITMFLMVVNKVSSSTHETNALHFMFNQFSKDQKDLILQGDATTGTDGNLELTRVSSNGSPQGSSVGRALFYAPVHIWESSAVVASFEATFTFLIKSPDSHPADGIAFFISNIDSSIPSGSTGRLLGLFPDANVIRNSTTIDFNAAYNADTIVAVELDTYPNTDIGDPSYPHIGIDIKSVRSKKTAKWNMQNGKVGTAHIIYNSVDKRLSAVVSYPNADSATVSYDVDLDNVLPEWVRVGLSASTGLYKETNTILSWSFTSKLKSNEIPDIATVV
Focal adhesion kinase 1 (Homo sapiens), sequence (Q05397 whole entry, looked up): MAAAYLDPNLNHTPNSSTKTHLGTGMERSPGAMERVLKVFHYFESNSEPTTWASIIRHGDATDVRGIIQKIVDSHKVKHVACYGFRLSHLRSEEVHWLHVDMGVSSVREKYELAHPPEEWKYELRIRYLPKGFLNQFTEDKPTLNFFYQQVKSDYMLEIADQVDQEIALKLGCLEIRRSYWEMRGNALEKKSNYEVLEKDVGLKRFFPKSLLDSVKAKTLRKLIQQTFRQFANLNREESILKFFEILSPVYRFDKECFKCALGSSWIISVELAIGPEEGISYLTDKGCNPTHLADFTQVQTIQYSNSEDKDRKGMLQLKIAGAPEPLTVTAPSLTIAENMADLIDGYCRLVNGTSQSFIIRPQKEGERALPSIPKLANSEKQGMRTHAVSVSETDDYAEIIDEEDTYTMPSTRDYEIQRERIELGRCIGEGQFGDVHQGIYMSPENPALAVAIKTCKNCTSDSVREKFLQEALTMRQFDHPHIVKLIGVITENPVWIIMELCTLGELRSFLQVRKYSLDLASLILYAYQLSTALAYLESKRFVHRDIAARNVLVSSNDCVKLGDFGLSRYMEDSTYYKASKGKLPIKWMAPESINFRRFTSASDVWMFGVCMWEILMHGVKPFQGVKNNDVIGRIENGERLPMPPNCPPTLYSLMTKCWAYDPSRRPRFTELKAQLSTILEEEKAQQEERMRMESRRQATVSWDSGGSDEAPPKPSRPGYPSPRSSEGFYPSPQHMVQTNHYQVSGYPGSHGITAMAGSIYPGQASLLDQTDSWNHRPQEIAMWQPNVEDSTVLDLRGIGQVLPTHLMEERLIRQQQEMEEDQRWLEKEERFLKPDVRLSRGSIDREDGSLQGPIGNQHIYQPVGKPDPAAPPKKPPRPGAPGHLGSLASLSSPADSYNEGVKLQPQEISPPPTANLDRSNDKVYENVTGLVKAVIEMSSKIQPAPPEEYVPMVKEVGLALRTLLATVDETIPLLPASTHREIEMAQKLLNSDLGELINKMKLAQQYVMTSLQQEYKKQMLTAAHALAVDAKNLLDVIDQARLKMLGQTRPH
Follistatin (Homo sapiens), sequence (P19883 whole entry, looked up): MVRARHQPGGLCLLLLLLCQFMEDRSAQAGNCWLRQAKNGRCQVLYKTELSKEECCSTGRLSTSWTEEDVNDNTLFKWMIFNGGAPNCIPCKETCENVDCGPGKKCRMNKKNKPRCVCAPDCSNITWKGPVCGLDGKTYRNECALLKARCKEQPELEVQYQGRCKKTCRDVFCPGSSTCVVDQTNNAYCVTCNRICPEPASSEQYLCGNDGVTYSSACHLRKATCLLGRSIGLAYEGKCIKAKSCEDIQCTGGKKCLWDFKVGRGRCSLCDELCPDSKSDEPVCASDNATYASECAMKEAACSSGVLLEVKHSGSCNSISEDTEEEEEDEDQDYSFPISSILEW
Fibroblast growth factor 2 (Homo sapiens), sequence (P09038 whole entry, looked up): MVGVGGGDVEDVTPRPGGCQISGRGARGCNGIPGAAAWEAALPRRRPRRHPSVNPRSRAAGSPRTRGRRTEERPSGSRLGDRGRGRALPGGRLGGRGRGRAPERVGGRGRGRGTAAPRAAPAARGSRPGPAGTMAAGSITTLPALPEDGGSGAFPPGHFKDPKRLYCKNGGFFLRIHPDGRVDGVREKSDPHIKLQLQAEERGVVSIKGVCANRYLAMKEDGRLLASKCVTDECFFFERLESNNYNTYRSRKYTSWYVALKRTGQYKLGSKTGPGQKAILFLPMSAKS

For the compound `COC(=O)CC=C[C@@H](C)[C@@H](C=NOC[C@@H](C)[C@H](OCc1ccccc1)C(C)C)NS(=O)(=O)c1ccc(C)cc1`, the composite z-score with Albumin (Bos taurus) is -1.05; in experiment [2], -0.161; in experiment [3] it was -0.216; in experiment [4], -0.351; in [5], -0.342; in experiment [6] it was 0.102. The composite z-score in the experiment on Sam68 (KHDRBS1) was -0.135; in experiment [7] it was 0.271; in experiment [8], -0.596; in experiment [9], 1.82; in experiment [10], -0.588; in experiment [11], -0.424. The composite z-score in experiment [12] is -1.52; in [13], 0.131; in experiment [14], 0.0249; with Lefty1, 0.329; in [16], -1.57. In experiment [1], the composite Z-score was 0.216 (inactive). The z-score was -0.48 in experiment [15] and 0.419 (inactive) in [17].

Regarding `CC1(C)O[C@H]2OC([C@H](O)CON3C(=O)c4ccccc4C3=O)[C@H](O)[C@H]2O1` (stereo not given in full), the composite z-score in the experiment with Albumin (Bos taurus) was 0.107; in experiment [2], -0.135; in experiment [3] it was 0.117; in experiment [4], 0.341; in experiment [5], -0.378; in experiment [6] it was -0.0948. In addition, the composite z-score in the experiment with Sam68 (KHDRBS1) is 0.29; in experiment [7], 0.0988; in experiment [8] it was -0.371; in [9], 0.547; in [10], -0.103; in [11] it was 0.433. In addition, the composite z-score was determined as 0.12 in [12]; 0.0275 in [13]; 0.495 in experiment [14]; 0.291 in the experiment on Lefty1; 0.561 in experiment [16]. In addition, the composite Z-score in experiment [1] is -0.282 (inactive). Also, the z-score is -0.487 in [15] and -0.317 (inactive) in experiment [17].

Consider `COc1ccc(COC(=O)NN=C2C[C@@H](O)[C@@H](O)[C@@H]3[C@@H]4C(=O)N(C[C@@H]5CCCO5)C(=O)[C@@H]4CC[C@@H]23)cc1`, for which the composite z-score was 0.0566 in the experiment with Albumin (Bos taurus); -0.128 in [2]; -0.0832 in [3]; 0.234 in [4]; 0.727 in experiment [5]; 0.824 in [6]. Moreover, the composite z-score is 0.78 in the experiment on Sam68 (KHDRBS1); 0.508 in experiment [7]; 0.327 in experiment [8]; 0.365 in experiment [9]; 0.275 in [10]; -0.2 in experiment [11]. The composite z-score in experiment [12] stood at 0.953; in experiment [13], 0.0253; in experiment [14] it was 0.104; with Lefty1, 0.0359; in [16], 0.627. Besides, the composite Z-score in experiment [1] is 0.58 (inactive). Further, the z-score in experiment [15] was 0.883; in experiment [17], 0.181 (inactive).

As for `CCOC(=O)[C@H](CC(C)C)NC(=O)CCC1CC(OC(=O)NCc2ccc3c(c2)OCO3)CC2(CCCC(COC(=O)NCCOC)O2)O1` (stereo not given in full), the composite z-score with Albumin (Bos taurus) was -0.398; in [2], 0.0208; in [3], -0.166; in experiment [4], 0.152; in experiment [5], 0.57; in experiment [6], 0.0898. Further, the composite z-score is 0.911 in the experiment with Sam68 (KHDRBS1); 0.293 in [7]; 0.858 in experiment [8]; 0.418 in [9]; 0.758 in [10]; -0.379 in experiment [11]. The composite z-score was found to be 0.942 in experiment [12]; 0.589 in experiment [13]; 0.725 in experiment [14]; 0.847 in the experiment on Lefty1; 0.609 in experiment [16]. Moreover, the composite Z-score in experiment [1] was -0.0756 (inactive). For the same compound, the values for the z-score in experiment [15] and in experiment [17] were -0.119 and 0.713 (inactive), respectively.

As to `COC(=O)CC=C[C@@H](C)[C@@H](C=NOC[C@@H](C)[C@H](OCc1ccccc1)C(C)C)OC`, the composite z-score in the experiment with Albumin (Bos taurus) was -0.469; in experiment [2], -0.0647; in experiment [3], -0.124; in experiment [4], -0.12; in [5] it was 0.266; in experiment [6], -0.61. The composite z-score with Sam68 (KHDRBS1) is 0.447; in experiment [7], 0.386; in experiment [8], 0.102; in [9], 1.86; in experiment [10] it was -0.0858; in experiment [11], 0.0285. Further, the composite z-score was -0.211 in [12]; 0.088 in [13]; 0.323 in experiment [14]; 0.419 in the experiment with Lefty1; -0.307 in experiment [16]. For the same compound, the composite Z-score in experiment [1] was -0.235 (inactive). Moreover, the z-score was -1.01 in [15] and -0.698 (inactive) in [17].
